Test results: paper PMC7819943, “Rice protein-binding microarrays: a tool to detect cis-acting elements near promoter regions in rice”
Whole data set: some 39,000 sequences, median “fluorescence intensity (a.u.)” near 4,300, cut for the highest 2% near 39,000. The entries come from a sample that favours the highest values as a whole.

The sequences below were run against T1, OsSMF1 (Oryza sativa, UniProt Q6ZLB0 1-436) (assay: protein-binding microarray (RPBM); PBS, 2% BSA, 51.3 ng/ul salmon testes DNA, 50 uM zinc acetate, 200 nM TF, 25 C, 1 h; high values mean tight binding). Details: protein: recombinant; tags: N-terminal polyhistidine and DsRed monomer fusion (pET32a); chain copies: 2; label: CyDye5-dUTP incorporated in the synthesized complementary strand; 3' TTTTT single-stranded linker to array surface; dsDNA, one strand shown.
T1 sequence: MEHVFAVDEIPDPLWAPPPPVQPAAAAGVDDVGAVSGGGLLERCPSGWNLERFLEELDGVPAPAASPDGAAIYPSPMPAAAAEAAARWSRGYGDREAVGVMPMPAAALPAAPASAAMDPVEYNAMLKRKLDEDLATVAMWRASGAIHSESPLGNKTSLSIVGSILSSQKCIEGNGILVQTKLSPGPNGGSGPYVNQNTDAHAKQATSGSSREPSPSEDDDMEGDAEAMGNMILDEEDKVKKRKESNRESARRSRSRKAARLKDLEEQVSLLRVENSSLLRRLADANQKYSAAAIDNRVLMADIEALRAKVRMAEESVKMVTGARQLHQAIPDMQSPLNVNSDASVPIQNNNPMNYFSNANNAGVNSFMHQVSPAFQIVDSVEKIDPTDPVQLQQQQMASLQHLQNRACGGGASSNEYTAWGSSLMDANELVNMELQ
Outline: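 Binding signal here means per-feature fluorescence intensity in arbitrary units. The values were read on an Axon 4000B scanner after a custom Agilent array, double-stranded by primer extension with Cy5-dUTP, was incubated with 200 nM protein at 25 °C for 1 h in PBS with 2% BSA, salmon testes DNA and 50 µM zinc acetate, then washed. The proteins were transcription factors with an N-terminal polyhistidine tag and DsRed, expressed in E. coli BL21-CodonPlus and purified on Ni–NTA.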

| Sequence | binding signal |
| --- | --- |
| TTTGTGGTTGGAGGTTATGAATCATACTCGAGGCATAGTTCGGAGTCACCTAGTGCAG | 22000 fluorescence intensity (a.u.) |
| GGTGTGTATTGACGCACCACGTATGTCTATCTTCTTTCGTCGGAGTCACCTAGTGCAG | 3820 fluorescence intensity (a.u.) |
| CGCCCACCTATCTTACCACTGACACATTGGCCCCACCACCCGGAGTCACCTAGTGCAG | 4120 fluorescence intensity (a.u.) |
| GTGTGAAACTCATACAAATATAAAATTACTGAACTACCGTCGGAGTCACCTAGTGCAG | 49600 fluorescence intensity (a.u.) |
| TGCCACCGTGGCGGCCGGGCCGATCCCCTAGCTGACGTGGCGGAGTCACCTAGTGCAG | 41900 fluorescence intensity (a.u.) |
| CAGATATTATATTACGTAACATCTTCGTCAAGCTTACAATCGGAGTCACCTAGTGCAG | 3850 fluorescence intensity (a.u.) |
| AGAACCTTCCGCGCTTCCGTGCTCCCCACCGCCACCTCGCCGGAGTCACCTAGTGCAG | 3430 fluorescence intensity (a.u.) |
| GGGCGGAGCTGGTGCGGAGGGTGGCGTGGCAGCTCGAGGACGGAGTCACCTAGTGCAG | 5260 fluorescence intensity (a.u.) |
| ATAGAGATCACAGTCACACACATATGGCCTGTGCATTTACCGGAGTCACCTAGTGCAG | 3720 fluorescence intensity (a.u.) |
| GGTGCAGTTCATCATATGTGTTAGACTAATTGAGTAATTGCGGAGTCACCTAGTGCAG | 36500 fluorescence intensity (a.u.) |
| GAGCAGAAAGACGCGGCTTCTCGAGAGTTCCAAGTTCCAACGGAGTCACCTAGTGCAG | 45200 fluorescence intensity (a.u.) |
| CCACACAGCGATAATCGAGCGGATTGGACCAAAGTACGAGCGGAGTCACCTAGTGCAG | 38200 fluorescence intensity (a.u.) |
| TGCAGTATCTGCCGTTCGTATCGCTGCGTTGAATCTTCCACGGAGTCACCTAGTGCAG | 47100 fluorescence intensity (a.u.) |
| TTATTATGAAAATATATTTAATTATTGATTTGATGAAACTCGGAGTCACCTAGTGCAG | 21300 fluorescence intensity (a.u.) |
| CTCAAAGCATTATAAAACTTGCTGGCTTTGTCCCCTTCATCGGAGTCACCTAGTGCAG | 3250 fluorescence intensity (a.u.) |
| CTGCTCCTAGTCACACTTGACAGTTCAGCTTCAGCTCCTCCGGAGTCACCTAGTGCAG | 6360 fluorescence intensity (a.u.) |
| TTTGCCATTAGCGTACTCACCTAATCTAATCATCGGATTACGGAGTCACCTAGTGCAG | 48900 fluorescence intensity (a.u.) |
| ACAAAGGAGAAGAAGCCATGATGTGGAGTTGGCCGGTGGCCGGAGTCACCTAGTGCAG | 3800 fluorescence intensity (a.u.) |
| CAAATGTCGATTTGGTTGTGGACATGTCAATGCCGATCAACGGAGTCACCTAGTGCAG | 50200 fluorescence intensity (a.u.) |
| ATCACTTCATTATCACATGACAGACCAACATATAATGATGCGGAGTCACCTAGTGCAG | 44500 fluorescence intensity (a.u.) |
| TGTGACCGGTTTTGATTAGTTAAGGGACGCCGGGTATCTGCGGAGTCACCTAGTGCAG | 31600 fluorescence intensity (a.u.) |

| Sequence | binding signal |
| --- | --- |
| TTTATTTCTACCGCCACGTAGGTGCCATGTCAATGTCACGCGGAGTCACCTAGTGCAG | 14300 fluorescence intensity (a.u.) |
| CCGTCGACTCTGTGCCACGTCCTGTTGCTCGTCGGATTCCCGGAGTCACCTAGTGCAG | 14000 fluorescence intensity (a.u.) |
| TTAAATGCACCCCTACTCAACCCCTCAATCGACGTGTTGGCGGAGTCACCTAGTGCAG | 4180 fluorescence intensity (a.u.) |
| CTCCTGGTACGCCTCGCTCAGCTCGTCCACCGTCGCCTCCCGGAGTCACCTAGTGCAG | 3750 fluorescence intensity (a.u.) |
| GTGCTGTTCCTGCATGTGCATGCATGTATGAGTACGTACGCGGAGTCACCTAGTGCAG | 3910 fluorescence intensity (a.u.) |
| CGCAGTTGCTTCTGCAAAAGAGATTGATGACAAGGATCACCGGAGTCACCTAGTGCAG | 3530 fluorescence intensity (a.u.) |
| TTTTATTTCATTATATGATCCCATCAAATATAAATTAGCACGGAGTCACCTAGTGCAG | 48500 fluorescence intensity (a.u.) |
| GTTTTATGGTTGGAGGTCATGAATCATACTCGTGTCATAGCGGAGTCACCTAGTGCAG | 7410 fluorescence intensity (a.u.) |
| CATTCTCCTTCTCTCTCGTACGGCTAGAGGTTGAAGACGACGGAGTCACCTAGTGCAG | 3760 fluorescence intensity (a.u.) |
| GGTGTGTGTATGTGTTTATATGGTGAGTGTACACACGTTGCGGAGTCACCTAGTGCAG | 3150 fluorescence intensity (a.u.) |
| AATAAGTGCAGTTGTGGGAATCCGTGTTGAACGTTTGACCCGGAGTCACCTAGTGCAG | 14300 fluorescence intensity (a.u.) |
| GCCTCTCCTTGCTTGCGTGCTCACTGTCGCTGACTGCTCTCGGAGTCACCTAGTGCAG | 4650 fluorescence intensity (a.u.) |
| TTATAACACAAAACACATATGAAGCGCACTCTACCACGCACGGAGTCACCTAGTGCAG | 32200 fluorescence intensity (a.u.) |
| TGTGAATTACTAGTAGTACGTAAGCATAAATACGCCACCCCGGAGTCACCTAGTGCAG | 3550 fluorescence intensity (a.u.) |
| CTCACTGGTATGCTCACCACCACTTTAAGACTGTGTTTGTCGGAGTCACCTAGTGCAG | 3730 fluorescence intensity (a.u.) |
| GCAGCGCCATGAAAGCGCATGGCATGCATGCACTGCACTGCGGAGTCACCTAGTGCAG | 3520 fluorescence intensity (a.u.) |
| ATGTATTTTATGACAACAGAGTAAACAATGTGATATACATCGGAGTCACCTAGTGCAG | 3220 fluorescence intensity (a.u.) |
| GGTGACAATTGTCATTTGCTCAGCAACTAACATTACTAAACGGAGTCACCTAGTGCAG | 18200 fluorescence intensity (a.u.) |
| TGATTATTTGTGAAATAAAATGAGATAAAATGTGATTTTACGGAGTCACCTAGTGCAG | 28600 fluorescence intensity (a.u.) |
| TGAACAATGTTACAAATCACTTTATCGGATGAAGAAATGACGGAGTCACCTAGTGCAG | 46400 fluorescence intensity (a.u.) |
| TAGAATTTCTCTTCATATAATGCTACGTCATTGCTATATACGGAGTCACCTAGTGCAG | 10300 fluorescence intensity (a.u.) |
